The structures appear in SMILES notation. This is part of a sample that, as a whole, favours compounds with a hit. Of some 83,000 tested, about 20% had one in any assay.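 The endpoint reported here, percent growth, reads 100 for growth as untreated, 0 for no net growth and -100 for all cells dead.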 Unmarked numbers belong to inactive results. Activity calls are given as the source filed them. The calls were made as follows: active = growth percent below 10; inactive = the rest.

Assay in all cases: NCI-60 one-dose screen, 48 h (100 = growth as untreated, 0 = no growth, -100 = all killed)
The subject of one experiment is DU-145 prostate. As to conditions: 10 µM unless noted.
The test system of the next experiment is K-562 leukemia. As to conditions: 10 µM unless noted.
The next experiment deals with MALME-3M melanoma. As to conditions: 10 µM unless noted.
The test system of another experiment is MDA-MB-231 breast. As to conditions: 10 µM unless noted.
The next experiment relates to RXF 393 renal. As to conditions: 10 µM unless noted.
The subject of the next experiment is SF-268 CNS. As to conditions: 10 µM unless noted.
A further experiment has as its system SF-295 CNS. As to conditions: 10 µM unless noted.
For another experiment, the system named is SF-539 CNS. As to conditions: 10 µM unless noted.
The next experiment relates to UACC-257 melanoma. As to conditions: 10 µM unless noted.
Another experiment relates to M14 melanoma. As to conditions: 10 µM unless noted.
The subject of another experiment is HCT-15 colon. As to conditions: 10 µM unless noted.
The subject of a further experiment is HT29 colon. As to conditions: 10 µM unless noted.
For the next experiment, the system named is SNB-75 CNS. As to conditions: 10 µM unless noted.
The next experiment relates to SNB-19 CNS. As to conditions: 10 µM unless noted.
The subject of the next experiment is U251 CNS. As to conditions: 10 µM unless noted.
The next experiment relates to PC-3 prostate. As to conditions: 10 µM unless noted.
The test system of another experiment is SK-MEL-5 melanoma. As to conditions: 10 µM unless noted.
A further experiment relates to UACC-62 melanoma. As to conditions: 10 µM unless noted.
The subject of the next experiment is LOX IMVI melanoma. As to conditions: 10 µM.
In another experiment the test system is SK-MEL-28 melanoma. As to conditions: 10 µM unless noted.

As for `CN(C)c1ccc(/C=C/c2sc3ccc4ccccc4c3[n+]2C)cc1`, the growth in the experiment with DU-145 prostate is -40% (active); in the experiment with K-562 leukemia, 0.148% (active); with MALME-3M melanoma it was -48.8% (active); in the experiment with MDA-MB-231 breast, -61.5% (active); with RXF 393 renal, -95.1% (active); in the experiment on SF-268 CNS, -65.1% (active). Moreover, the growth in the experiment with SF-295 CNS was -35.4% (active); in the experiment on SF-539 CNS, -54.6% (active); in the experiment on UACC-257 melanoma, -48.7% (active); with M14 melanoma, -76.5% (active); in the experiment with HCT-15 colon it was 0.902% (active); in the experiment on HT29 colon it was -100% (active). The growth was -95.6% (active) in the experiment with SNB-75 CNS; -32.5% (active) in the experiment on SNB-19 CNS; -51.2% (active) in the experiment with U251 CNS; -38% (active) with PC-3 prostate; -100% (active) in the experiment with SK-MEL-5 melanoma; -75% (active) with UACC-62 melanoma. In addition, the growth in the experiment with LOX IMVI melanoma was -35.3% (active).
In the case of `O=C1/C(=C/c2ccccc2)CCC/C1=C\c1ccccc1`, the growth was 90% with DU-145 prostate; 62% with K-562 leukemia; 89.5% with MALME-3M melanoma; 98.9% in the experiment with MDA-MB-231 breast; 98% in the experiment on RXF 393 renal; 86.9% in the experiment with SF-268 CNS. In addition, the growth with SF-295 CNS is 91.8%; in the experiment on SF-539 CNS, 111%; with UACC-257 melanoma it was 84.5%; with M14 melanoma, 64%; in the experiment on HCT-15 colon, 81.5%; with HT29 colon, 30.5%. Moreover, the growth is 95.9% in the experiment on SNB-75 CNS; 94.6% with SNB-19 CNS; 66.2% in the experiment on U251 CNS; 88.9% with PC-3 prostate; 86.7% in the experiment with SK-MEL-5 melanoma; 82.6% in the experiment on UACC-62 melanoma. The figures for the growth in the experiment on LOX IMVI melanoma and in the experiment on SK-MEL-28 melanoma were 28.8% and 98.5%, respectively.
Take `CN(C)c1ccc(C(=C2C=CC(=[N+](C)C)C=C2)c2ccc(N(C)C)cc2)cc1`: the growth is -91.8% (active) in the experiment on DU-145 prostate; -10.4% (active) in the experiment with K-562 leukemia; -81.4% (active) with MALME-3M melanoma; -56.5% (active) in the experiment on MDA-MB-231 breast; -92.2% (active) in the experiment on RXF 393 renal; -74.1% (active) in the experiment with SF-268 CNS. Besides, the growth was -55.2% (active) with SF-295 CNS; -70.6% (active) in the experiment with SF-539 CNS; -62.7% (active) with UACC-257 melanoma; -80.2% (active) in the experiment with M14 melanoma; -19.3% (active) in the experiment with HCT-15 colon; -19.7% (active) with HT29 colon. For the same compound, the growth in the experiment on SNB-75 CNS is -49.7% (active); with SNB-19 CNS it was -75.5% (active); in the experiment on U251 CNS, -87.9% (active); in the experiment with PC-3 prostate it was -31.3% (active); in the experiment with SK-MEL-5 melanoma, -98.8% (active); with UACC-62 melanoma, -54% (active). Besides, the growth is -70.2% (active) with LOX IMVI melanoma and -79.6% (active) with SK-MEL-28 melanoma.
As for `CCCCCCCCCCCC(=O)OC(C)C(=O)NCCCC` (stereo unspecified), the growth was 105% in the experiment on DU-145 prostate; 94.1% in the experiment with K-562 leukemia; 96.4% with MALME-3M melanoma; 113% with MDA-MB-231 breast; 107% in the experiment with RXF 393 renal; 101% in the experiment on SF-268 CNS. Besides, the growth in the experiment on SF-295 CNS was 102%; in the experiment with SF-539 CNS it was 108%; with UACC-257 melanoma, 96.4%; with M14 melanoma, 105%; in the experiment on HCT-15 colon it was 106%; in the experiment with HT29 colon, 101%. For the same compound, the growth was 105% in the experiment with SNB-75 CNS; 106% in the experiment with SNB-19 CNS; 93.7% in the experiment on U251 CNS; 95.8% with PC-3 prostate; 102% in the experiment with SK-MEL-5 melanoma; 103% in the experiment on UACC-62 melanoma. Besides, the growth in the experiment with LOX IMVI melanoma was 93.6%; in the experiment with SK-MEL-28 melanoma, 121%.
For `COc1ccc2c(c1OC)OCC(CN(C)C)C2=O` (stereo unspecified), the growth in the experiment with DU-145 prostate was 91.9%; in the experiment with K-562 leukemia, -100% (active); in the experiment with MALME-3M melanoma, 71.5%; in the experiment on MDA-MB-231 breast, 96.7%; in the experiment with RXF 393 renal it was 98%; in the experiment with SF-268 CNS, 110%. Further, the growth was 96.2% in the experiment with SF-295 CNS; 97.1% in the experiment with SF-539 CNS; 99.1% in the experiment on UACC-257 melanoma; 98.5% with M14 melanoma; -58.5% (active) with HCT-15 colon; 73.3% with HT29 colon. The growth with SNB-75 CNS was 93.4%; with SNB-19 CNS it was 99.1%; in the experiment with U251 CNS it was 103%; in the experiment on PC-3 prostate it was 98.3%; in the experiment with SK-MEL-5 melanoma, 101%; in the experiment with UACC-62 melanoma, 95.9%. In addition, in the experiment on LOX IMVI melanoma, the growth was 87%.
For the compound `O=C(/C=C/C(Cl)(Cl)Cl)Nc1ccc(Cl)cc1`, the growth is 97.7% in the experiment on DU-145 prostate; 65.7% in the experiment with K-562 leukemia; 121% in the experiment on MALME-3M melanoma; 113% in the experiment with MDA-MB-231 breast; 87% in the experiment on RXF 393 renal; 112% in the experiment on SF-268 CNS. Also, the growth with SF-295 CNS was 115%; in the experiment with SF-539 CNS it was 103%; with UACC-257 melanoma, 102%; in the experiment with M14 melanoma, 105%; in the experiment on HCT-15 colon, 88.3%; with HT29 colon, 94.7%. The growth was 110% with SNB-75 CNS; 103% with SNB-19 CNS; 100% in the experiment with U251 CNS; 104% in the experiment on PC-3 prostate; 90.8% in the experiment on SK-MEL-5 melanoma; 98.5% in the experiment with UACC-62 melanoma. In the experiment on LOX IMVI melanoma, the growth was -69.8% (active).
As to `COc1cc(-c2ccc(-[n+]3nc(-c4ccc([N+](=O)[O-])cc4)nn3-c3ccc([N+](=O)[O-])cc3)c(OC)c2)ccc1-[n+]1nc(-c2ccc([N+](=O)[O-])cc2)nn1-c1ccc([N+](=O)[O-])cc1`, the growth in the experiment on DU-145 prostate was -32.7% (active); in the experiment with K-562 leukemia it was 3.89% (active); in the experiment on MALME-3M melanoma, -44.6% (active); in the experiment with MDA-MB-231 breast, 51.4%; with RXF 393 renal, -39.9% (active); in the experiment with SF-268 CNS, -33.9% (active). The growth is -30.7% (active) in the experiment with SF-295 CNS; -66.4% (active) in the experiment with SF-539 CNS; -42.5% (active) in the experiment on UACC-257 melanoma; 58.3% in the experiment with M14 melanoma; 29.7% in the experiment on HCT-15 colon; -6.65% (active) with HT29 colon. The growth was -35.8% (active) in the experiment with SNB-75 CNS; 40.8% with SNB-19 CNS; 43.9% in the experiment with U251 CNS; 47.9% in the experiment with PC-3 prostate; 47.4% in the experiment on SK-MEL-5 melanoma; 85.9% in the experiment on UACC-62 melanoma. The growth in the experiment on LOX IMVI melanoma is -75.5% (active); with SK-MEL-28 melanoma, 73.1%.
Regarding `O=C(O)c1cccc2cccc(-c3c4ccc(=O)c(O)c-4oc4c(O)c(O)ccc34)c12`, the growth in the experiment with DU-145 prostate is 98.2%; in the experiment with K-562 leukemia, 70.6%; in the experiment with MALME-3M melanoma, 102%; in the experiment on MDA-MB-231 breast, 83%; with RXF 393 renal, 94.4%; in the experiment with SF-268 CNS it was 92.8%. Further, the growth in the experiment on SF-295 CNS was 103%; in the experiment on SF-539 CNS, 89.4%; in the experiment on UACC-257 melanoma, 110%; in the experiment on M14 melanoma it was 92.5%; with HCT-15 colon, 105%; with HT29 colon, 103%. In addition, the growth with SNB-75 CNS was 89.6%; with SNB-19 CNS, 98.1%; in the experiment on U251 CNS it was 99.5%; with PC-3 prostate it was 92.3%; with SK-MEL-5 melanoma it was 94.6%; in the experiment with UACC-62 melanoma, 90.6%. Besides, the growth in the experiment with LOX IMVI melanoma is 90%.

The values above are taken from PubChem BioAssay (NCI).
